Assay outcomes: PubChem BioAssay, several laboratories
In the library only some 2.6% were active in any assay of this set; here they are far more common.
LGR2 antag – Drosophila LGR2 receptor signaling inhibition. hit rate 0.35% among 380,000. inhibition, % at 9.99 µM. AID 720647. HEK293 LGR2, CRE-luciferase, bursicon-stimulated, 4 h;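 active = drop in luminescence signal, shown as inhibition above about 50% in the replicate tests, limit read from the data, passing the limit was not always enough; inconclusive = probably only some replicates passing the limit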;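 note: agonist challenge used bursicon conditioned medium at about half maximal strength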
TWEAK-Fn14 inh – blocks TWEAK-Fn14 interaction in a reporter cell assay; TWEAK-stimulated Fn14 reporter cells, luciferase luminescence, 8 h; inhibition, % at 10 µM; hit rate 2% among 360,000; in the data active = inhibition above about 50%
EWS-Fli block – blocks EWS/Fli oncoprotein-driven transcription. A673 NR0B1-luciferase reporter, viability-normalised. inhibition, % at 12.6 µM. hit rate 0.67% among 350,000. AID 651661;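 active = mean inhibition of at least 50% after viability correction, with every replicate also passing that limit; inconclusive = mean reaches 50% but only one of two replicates passes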;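 note: firefly luciferase signal divided by Alamar Blue viability fluorescence both relative to DMSO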
TROY signal inh – blocks TROY-dependent signaling in reporter cells; Q293 LMP1-TROYcd NF-kB luciferase reporter, 4 h; inhibition, % at 10 µM; hit rate 0.98% among 360,000; AID 1347056;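 active = compounds whose plate-normalised and pattern-corrected inhibition of the luciferase reporter signal at the single screening dose is 50% or more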
EBV LMP1 NFkB – inhibitors of Epstein-Barr LMP1-induced NF-kappaB reporter; LMP1-induced NF-kappaB luciferase reporter cells, luminescence; inhibition, % at 12.5 µM; hit rate 0.69% among 350,000; in the data active = inhibition above about 41%; inconclusive = no clear call, values can overlap the other calls;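 note: 0% = neutral control wells and 100% = reference inhibitor control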
The depositor's hits bear a star; ? = inconclusive; . = not tested or not shown.

SMILES	LGR2 antag	TWEAK-Fn14 inh	EWS-Fli block	TROY signal inh	EBV LMP1 NFkB
CCO[C@H]1OC(C(=O)O)=C[C@@H](c2ccc(Br)cc2)[C@@H]1CCCO	.	.	-10	.	.
O=C(CCl)N=c1sccn1Cc1ccccc1Cl	-10	-1	63*	4	6
O=[N+]([O-])c1ccc(O)c(C=Nc2ccc3c(c2)OCCO3)c1	-43	67*	.	56*	14
CC(C)NC(=O)N(C)C[C@@H]1Oc2cc(C#CC(C)(C)O)ccc2S(=O)(=O)N([C@@H](C)CO)C[C@@H]1C	14	.	-8	.	.
CCN(CC)CC(C)(C)C(=O)/C=C/c1ccc(/C=C/C(=O)C(C)(C)CN(CC)CC)cc1	103*	102*	71*	44	91*
COc1ccc(O)c(C(=O)CC(=O)c2ccc(F)cc2)c1	75*	85*	.	40	29
CC(=O)Nc1ccc(-c2ccnc3c2CC(C(=O)NCc2ccccc2)O3)cc1 (configuration not stated)	-28	48	51*	7	.
O=C(NC12CC3CC(CC(C3)C1)C2)c1ccccc1	-6	6	8	-10	-10
Cc1ccc2nc(NC(=O)C3CCN(S(=O)(=O)c4cc([N+](=O)[O-])ccc4Cl)CC3)sc2c1	-6	83*	-5	29	30
CC(=O)Oc1ccc(C#C/C=C2\c3ccccc3C(=O)N2c2ccccc2)cc1	.	51*	.	-23	-12
Cc1nn(C(C)(C)C)c(C)c1/C=N/OC(=O)Nc1ccc(Cl)c(Cl)c1	.	105*	9	87*	47*
COc1ccc(C(NC(=O)C2CCN(CCOc3ccc(Cl)cc3Cl)CC2)c2cccs2)cc1 (configuration not stated)	.	-4	5	51*	.
CC(Nc1cccc2ccccc12)C(=O)N/N=C/c1ccccn1 (configuration not stated)	.	55*	.	-5	4
O=C1C(F)=CC(COC(c2ccccc2)(c2ccccc2)c2ccccc2)OC1n1cc(F)c(=O)[nH]c1=O (configuration not stated)	27*	109*	69*	46	-3
COc1ccc(CNC(=O)c2cccc3c(-c4cccc(C(N)=O)c4)coc23)cc1OC	31	91*	25	63*	.
COc1cccc(NC(=O)c2ccc3c(c2)OCO3)c1	-29	22	-21	1	4
Cc1cc2nc(-c3ccc(SCC(=O)N4CCc5ccccc54)nc3)[nH]c2cc1C	-38	10	-44	0	-13
Cn1c(=O)c2c(nc(NCCNC(=O)c3ccco3)n2Cc2ccc(F)cc2)n(C)c1=O	-2	31	1	4	-4
COc1ccccc1-c1cc(C(F)(F)F)nc(S(=O)(=O)CCCC(=O)Nc2cc(C)on2)n1	.	39	.	39	-8
CCOC(=O)C1CCCN(C(=O)Cn2cccc2C(=O)c2ccccc2)C1 (configuration not stated)	.	99*	.	30	9
O=[N+]([O-])/C=C\c1ccc(N2CCOCC2)cc1	?	53*	45	53*	?
CCc1ccc(-c2csc(NC(=O)c3cccnc3)n2)cc1	26	61*	.	21	13
CSc1cccc(NC(=O)OC2CCCCCCCCCCC2)c1	24	-5	3	4	-6
CC1(C)C=Cc2c(ccc3c2OC[C@H](c2ccc(O)cc2O)C3)O1	-38	10	-71	-16	-18
Cc1ccc2nc(N(CCCN(C)C)C(=O)c3ccc(S(=O)(=O)N(C)C)cc3)sc2c1	-14	4	.	-11	13
SMILES	LGR2 antag	TWEAK-Fn14 inh	EWS-Fli block	TROY signal inh	EBV LMP1 NFkB
N#C[C@H]1[C@@H](c2ccc(/C=C/c3ccccc3)cc2)[C@@H](CO)N1C(=O)Nc1ccccc1F	0	.	14	.	.
CN1CCC(OC(=O)c2cc3cc(Cl)cc(Cl)c3oc2=O)CC1	16	77*	17	6	22
C[C@@H]1CN([C@H](C)CO)C(=O)c2cccc(NC(=O)c3nc4ccccc4s3)c2O[C@H]1CN(C)CC1CC1	6	.	-2	.	.
Cc1ccc(C(=O)Oc2cc(N)n(S(=O)(=O)c3ccc(C)cc3)n2)cc1	6	68*	1	43	10
O=C(C[C@H]1C[C@@H]2c3cc(NC(=O)Nc4ccccc4F)ccc3O[C@@H]2[C@@H](CO)O1)NCc1ccncc1	-9	.	0	.	.
CCN(C[C@H]1N[C@@](Cc2ccccc2)(C(=O)OC)[C@H]2C(=O)N(Cc3ccccc3)C(=O)[C@@H]12)C(=O)Nc1ccc(C)cc1	-10	19	-4	-32	-10
COCCNC(=O)C(c1cccs1)N(C(=O)Cn1nnc2ccccc21)c1ccccc1 (configuration not stated)	.	-1	.	0	-1
C[C@H]1CN([C@@H](C)CO)C(=O)c2cccc(NC(=O)Nc3ccccc3)c2O[C@@H]1CN(C)Cc1ccc(-c2ccccc2)cc1	-6	.	-10	.	.
N/C(=N\OC(=O)c1ccccc1Cl)c1ccccc1	60*	43	.	13	-43
c1ccc(COc2ccc(-c3cc4nc(NCCOc5ccccc5)ccn4n3)cc2)cc1	-35	42	-9	-2	.
Cn1c(=N)n(CC(=O)c2ccc(Cl)c(Cl)c2)c2ccccc21	23	85*	73*	20	-1
O=C(Nc1nc2c(s1)CCCC2)c1ccc(Br)s1	26	55*	.	6	-24
CC(=O)N1[C@@H]2CN(C(=O)c3ccc(F)cc3)c3ccccc3[C@@H]2[C@@H]1CO	-5	.	10	.	.
O=C(N/N=C/c1ccccn1)c1ccc(NC(=O)c2cccc([N+](=O)[O-])c2)cc1	14	11	3	27	-8
O=C(C[C@@H]1CC[C@@H](NC(=O)Nc2ccccc2)[C@@H](CO)O1)NCc1ccccn1	-6	.	-8	.	.
C=CCn1cc(/C=N/Nc2nc3ccccc3[nH]2)c2ccccc21	-12	53*	-40	13	-34
COc1ccc(C(O)C(CN2CCOCC2)c2ccccc2)cc1F (configuration not stated)	.	74*	.	55*	0
CCOC(=O)N1CCN(C(=O)c2ccc(Cn3c(=S)[nH]c4cc(OCC)c(OCC)cc4c3=O)cc2)CC1	?	37	25	58*	24
Cc1ccc(S(=O)(=O)N(C)C[C@@H]2Oc3ccc(NC(=O)Nc4ccccc4)cc3CC(=O)N([C@@H](C)CO)C[C@@H]2C)cc1	32	.	32	.	.
COc1ccccc1NC(=O)N[C@@H]1CC[C@@H](CC(=O)N[C@H](C)c2ccccc2)O[C@H]1CO	-3	.	0	.	.
O=C(C[C@@H]1CC[C@@H](NC(=O)Nc2cc(F)ccc2F)[C@@H](CO)O1)NCc1ccc2c(c1)OCO2	-12	.	-6	.	.
